Screening data: PubChem, National Center for Advancing Translational Sciences (NCATS)
Rows were chosen to be rich in hits. Some 1.1% of all compounds tested hit in one or more screens of this group.
NPSR antag = blocks cAMP signaling of the human neuropeptide S receptor. Q6W5P4. CHO-NPSR cells, cAMP TR-FRET, antagonist mode. Potency, µM (highest dose often 38.3 µM), for inactives: top-dose activity change, negative = inhibition, hits mostly inhibitors. actives 1% (n = 220,000). AID 1461; note: % is set by controls: 0 for no effect and ±100 for the full control effect; nearly all actives have a fitted effect of over 50% in size
Target sequence (Q6W5P4 whole entry, looked up): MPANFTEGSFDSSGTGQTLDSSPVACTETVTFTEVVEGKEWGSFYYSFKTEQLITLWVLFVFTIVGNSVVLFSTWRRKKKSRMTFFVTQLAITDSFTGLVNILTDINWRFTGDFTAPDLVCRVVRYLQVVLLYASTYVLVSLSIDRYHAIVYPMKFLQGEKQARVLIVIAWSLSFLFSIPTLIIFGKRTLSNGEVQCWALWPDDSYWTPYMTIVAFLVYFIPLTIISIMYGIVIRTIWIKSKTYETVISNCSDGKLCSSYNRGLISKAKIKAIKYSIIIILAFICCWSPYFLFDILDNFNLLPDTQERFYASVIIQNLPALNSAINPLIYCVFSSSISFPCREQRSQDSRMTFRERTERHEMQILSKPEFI
A-T KAP1 phos = candidate therapy for ataxia-telangiectasia | actives 0.19% (n = 320,000) | F2112 A-T fibroblasts, KAP-1 phosphorylation AlphaLISA; neocarzinostatin DNA damage 30 min before lysis | Potency, µM (titrated, usually from 57.5 µM), without a hit: at the highest dose activation, most hits filed as activators; note: % of control where 0% means no effect; nearly all actives have a fitted effect of over 45% in size
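hTERT-immortalized A-T patient fibroblasts (F2112), 500 cells/well in OPTI-MEM, 1% FBS, got compounds for 60 min, then NCS for 30 min at 37C. Lysates were then assayed for phospho-KAP-1 by AlphaLISA (anti-pKAP1 donor, anti-KAP1 acceptor beads), 6 hr at 25C.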
HTT cytoprotect = protects HTT-Q103 PC12 cells, measured by ATP | AID 1471 | actives 0.14% (n = 230,000) | Potency, µM (series often up to 56.4 µM), without a hit: cytoprotection (ATP increase), most hits filed as activators | PC12 HTT-Q103 induced, cytoprotection, ATP luminescence, 40 h; note: % of control where 0% means no effect; nearly all actives have a fitted effect of over 45% in size
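Compounds added alongside 100 nM tebufenozide, which induces toxic Q103 huntingtin exon 1-GFP in stable PC12 cells; surviving cells quantified by luminescent ATP measurement. Medium: phenol red-free DMEM, 5% equine and 5% calf serum.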
IDH1 R132H inh = inhibitors of human mutant IDH1 R132H. O75874. actives 0.093% (n = 390,000). Potency, µM (highest dose often 76.6 µM), for inactives: at the top dose activity change, negative = inhibition, actives largely listed as inhibitors. AID 602179. IDH1-R132H enzyme, NADPH consumption, diaphorase/resazurin fluorescence; note: % is set by controls: 0 for no effect and ±100 for the full control effect; nearly all actives have a fitted effect of over 65% in size
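IDH1-R132H (0.5 ug/mL) preincubated 30 min with compound, then NADPH (0.016 mM) and alpha-KG (2 mM) added; 80 min at RT, pH 7.5. Remaining NADPH coupled via diaphorase/resazurin to fluorescence (540/590 nm); concentration-response curves normalized to no-enzyme control.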
HttQ103 aggreg = mutant huntingtin aggregation inhibition; PC12 HttQ103-GFP aggregates, Acumen cytometry, 40 h; Potency, µM (titrated, usually from 46.1 µM), for inactives: at the highest dose activity change, negative = inhibition, actives largely listed as inhibitors; actives 1.1% (n = 220,000); AID 1688; note: % is set by controls: 0 for no effect and ±100 for the full control effect; nearly all actives have a fitted effect of over 60% in size
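Huntingtin Q103 exon 1–GFP aggregates in induced PC12 cells (100 nM tebufenozide) were quantified by cytometry from lysates, with compounds dosed in titration.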
Starred values were filed as active, the others as inactive; ? = inconclusive; · = no result given; [ ] = dose if it differs, or a comment. Calls come from the whole dose curve; as a rule, active = well fitted curve in the direction sought with a large enough effect; inconclusive = small, poorly fitted or top-dose-only effect, or another doubt; inactive = no such curve, though single readings can be large; an effect the other way counts as inactive or inconclusive. Potency is the fitted concentration of half-maximal effect.

SMILES | NPSR antag | A-T KAP1 phos | HTT cytoprotect | IDH1 R132H inh | HttQ103 aggreg
Cc1cccc(C)c1OCC(O)CN1CCN(c2ccccn2)CC1 (configuration not stated) | 5% | 8% | -32% | 0% | -4%
COc1cccc(CS(=O)(=O)c2nnnn2C2CCCCC2)c1 | · | · | 21% | · | ·
Cc1ccc(N=N/C(=C\O)C(=O)c2ccc(Cl)cc2)cc1 | 7.9µM* | -3% | -16%[10 µM] | 1% | ?
CC1CCN(S(=O)(=O)c2ccc3c(c2)oc(=O)n3CC(=O)NCc2ccc3c(c2)OCO3)CC1 | -24%[46.1 µM] | -4% | -2% | 16% | 8.9µM*
Cc1ccc(C(=O)Nc2nc(=O)n(C(=O)c3ccccc3C)s2)cc1 | -21%[46.1 µM] | 3% | 18µM* | -26% | ·
CCOC(=O)N1CCN(c2ncnc3c2[nH]c2ccc(OC)cc23)CC1 | -13%[46.1 µM] | -3% | -14% | 4% | 12%
O=C(N/N=C/c1ccc([N+](=O)[O-])o1)c1ccc(O)cc1 | 13µM* | -19% | · | 13% | 6%
Cc1nn(C)cc1C(C(=O)NC1CCCCC1)N(C(=O)Cc1cccs1)c1ccc(F)cc1 (configuration not stated) | 24% | -5% | -10%[10 µM] | 0% | -15%
Cc1ccc(CSc2nc3ccncc3n2CC(=O)Nc2cc(C)cc(C)c2)cc1 | 3.2µM* | 15% | · | 8% | -22%
COc1ccccc1C1CC(=O)Oc2cc3c(cc21)OCO3 (configuration not stated) | · | · | -21% | · | ·
O=C(CSc1nnc(Cn2nnc3ccccc32)o1)N(Cc1ccc(F)cc1)c1ccccc1 | -29%[46.1 µM] | 2% | 28%[10 µM] | 2% | 13µM*
CC(=O)c1ccc(C2C=CC(O)C(CO)O2)cc1 (configuration not stated) | · | · | -6%[10 µM] | · | ·
CCc1noc(-c2ccc(N3CCC(C)CC3)c([N+](=O)[O-])c2)n1 | · | · | · | 14% | ·
CCN1/C(=C/c2ccc3ccccc3[n+]2CC)C=Cc2ccccc21 | 7.9µM* | · | -55%[10 µM] | 8% | 3.2µM*
COc1ccc(N(C(=O)CNC(=O)c2cccs2)C(C(=O)NC2CCCC2)c2cccnc2)cc1 (configuration not stated) | 1% | -3% | -8%[10 µM] | 4% | 8%[9.22 µM]
COc1cc(Nc2nc(SCc3cccc(Cl)c3)nc3ccccc23)cc(OC)c1 | · | · | · | 12% | ·
O=C1c2c(O)cc(O)cc2O[C@@H](c2ccc(O)c(O)c2)[C@H]1O | · | · | -8%[1.9 µM] | · | ·
COc1cccc(Nc2ccc3cc(S(=O)(=O)N4CCC(C)CC4)ccc3n2)c1 | · | · | · | 3% | ·
O=C(Oc1c(Br)cc([N+](=O)[O-])cc1Br)c1cccnc1 | 7% | 3% | 34%[10 µM] | -6% | 35µM*
CCOc1ccc(-c2csc(/C(C#N)=C\c3ccc(O)c([N+](=O)[O-])c3)n2)cc1 | -34% | -16% | 18%[10 µM] | -19% | 7.9µM*
C[C@@H]1C[C@@H]2OC(=O)[C@]3(C)[C@H]2[C@@H](OC3(C)O)[C@]2(C)C(=O)C=C[C@H]12 (some centres not stated) | -16% | 40µM* | 3%[10 µM] | -3% | 32%[9.22 µM]
CCOC(=O)N1CCC(c2cc(=O)n3[nH]c(C)c(-c4ccc(F)cc4)c3n2)CC1 | -8%[46.1 µM] | 11% | -21% | -3% | 11µM*
c1ccc(-c2c(-c3ccccc3)n(Cc3ccco3)c3ncnc(NCCCn4ccnc4)c23)cc1 | 25µM* | 2% | -90% | 29µM* | ?
COc1ccc(CNC[C@@H](CCCCN(C)Cc2ccc(OC)cc2)N2C[C@H](c3ccccc3)N(CCc3ccc(Cl)c(Cl)c3)C(=O)C2=O)cc1 | ? | -4% | -44%[10 µM] | -4%[38.3 µM] | 3%[9.22 µM]
C=C1CC[C@H](O)C/C1=C/C=C1\CCC[C@]2(C)[C@@H]([C@H](C)CCCC(C)(C)O)CC[C@@H]12 | · | · | ? | · | -21%
COC(=O)CCS(=O)(=O)c1nc(-c2ccccc2)cc(C(F)(F)F)n1 | 10µM* | -6% | -15% | 6% | ?
CC(C)c1ccc(N2C(=O)CC(Sc3nc4ccccc4o3)C2=O)cc1 (configuration not stated) | -25%[46.1 µM] | -5% | -148% | 3% | 3.5µM*
CCCN1C(=O)/C(=C\C=C2/C=CN(CC)c3ccccc32)SC1=S | 2µM* | 6% | -25%[10 µM] | 3% | -12%
COc1ccc(N2CCN(c3ncnc4c3[nH]c3ccccc34)CC2)cc1 | ? | · | -46% | 6% | ?
